{
  "source": "PubChem BioAssay (NCATS)",
  "note": "Records with an inconclusive call do not appear. A number with no mark means an inactive call. Calls of active or inactive are those of the source. Calls follow the shape of the dose curve; as a rule, active = well fitted cell-killing curve with a large enough effect; inconclusive = small, poorly fitted or top-dose-only effect, or effect the other way; inactive = no such curve, though single readings can be large or run the other way. Potency is read from the fitted curve at half-maximal effect.",
  "data": [
    {"assay": "Viability qHTS for spleen associated tyrosine kinase inhibitor (SYKi) drug resistant MV4-11 cells (AID 1963824); also: nearly all actives have a fitted effect of over 35% in size", "conditions": "SYKi-resistant MV4-11 viability, CellTiter-Glo, 72 h; series mostly up to 45 µM; viability, % of control: at the top concentration", "method_in_brief": "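CellTiter-Glo luminescence, read 10 min after reagent addition, reports viability after a 72 hr compound exposure. Cells are an MV4-11 line made resistant to SYK inhibition, seeded at 500 per well onto compound-containing plates.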", "values": [
      {"compound": "Cc1cn2c(n1)Cc1ccc(Cl)cc1C(c1ccc(N)cc1)=N2", "Potency": "18.4 µM (active)"},
      {"compound": "CCCn1cc2c(nc(NC(=O)Nc3ccc(OC)cc3)n3nc(-c4ccco4)nc23)n1", "viability, % of control": "79.6%"},
      {"compound": "N#Cc1ccc(-c2ccc(S(=O)(=O)Nc3cccc(N)n3)cc2)cc1", "Potency": "7.31 µM (active)"},
      {"compound": "CN1CCN(C2=Nc3ccccc3Nc3ccc(OS(=O)(=O)C(F)(F)F)cc32)CC1", "Potency": "20.6 µM (active)"},
      {"compound": "O=C(NCc1nc2ccccc2c(=O)n1-c1ccc(F)cc1)Nc1ccc(Cl)c(C(F)(F)F)c1", "Potency": "20.6 µM (active)"},
      {"compound": "O=C(/C=C/n1cnc(-c2cc(C(F)(F)F)cc(C(F)(F)F)c2)n1)NNc1cnccn1", "Potency": "1.46 µM (active)"},
      {"compound": "CC(C)[C@](O)(c1ccc2cc(OC(F)F)c(OC(F)F)cc2c1)c1cn[nH]n1", "Potency": "14.8 µM (active)"},
      {"compound": "CC1OC(OC2C(O)COC(O[C@@H]3[C@@H](O)[C@@H](O)[C@H](OC4C(OC(=O)[C@]56CCC(C)(C)CC5C5=CCC7[C@@]8(C)C[C@H](O)[C@H](OC9OC(CO)C(O)C(O)C9O)[C@@](C)(CO)C8[C@H](O)C[C@@]7(C)[C@]5(C)CC6)OCC(O)C4O)O[C@H]3C)C2O)C(O)C(O)C1O", "note": "(stereo not given in full)", "Potency": "1.23 µM (active)"},
      {"compound": "CO[C@H]1O[C@@H]2O[C@@]3(C)CCC4[C@H](C)CCC([C@H]1C)[C@]42OO3", "note": "(stereo not given in full)", "Potency": "2.91 µM (active)"},
      {"compound": "CC1C(OC(=O)c2ccccc2)C(O)C2C(C(=O)O)=COC(OC3OC(CO)C(O)C(O)C3O)C12", "note": "(stereo not given)", "viability, % of control": "89.8% [at 17.3 µM]"},
      {"compound": "C=CC(C)(/C=C/c1ccc(O)cc1)CCC=C(C)C", "note": "(stereo not given)", "Potency": "23.1 µM (active)"},
      {"compound": "CC(C)c1c(O)ccc2c1CC[C@H]1C(C)(C)CCC[C@]21C", "Potency": "16.4 µM (active)"},
      {"compound": "CC(=O)N[C@H](Cc1c[nH]c2ccccc12)C(=O)OCc1cc(C(F)(F)F)cc(C(F)(F)F)c1", "Potency": "23.1 µM (active)"},
      {"compound": "COCC1OC(n2cnc3c(=O)[nH]cnc32)C(O)C1O", "note": "(stereo not given)", "viability, % of control": "103%"},
      {"compound": "CCOC(=O)[C@@]1(CCCCCCOc2ccc(Cl)cc2)CO1", "Potency": "20.9 µM (active)"},
      {"compound": "COc1ccc([C@@]2(O)c3c(ccc4c3OC(C)(CCC=C(C)C)C=C4)NC(=O)[C@@H]2OC)cc1", "note": "(stereo not given in full)", "viability, % of control": "21.9% [at 17.3 µM]"},
      {"compound": "Nc1ncnc2n[nH]c(Nc3ccc(F)cc3)c12", "Potency": "6.51 µM (active)"},
      {"compound": "C=C1C(=O)O[C@@H]2C=C(COC(C)=O)CC/C=C(\\CO)CC[C@@H]12", "Potency": "14.3 µM (active)"},
      {"compound": "Nc1nc2ccc([N+](=O)[O-])cc2s1", "Potency": "27.3 µM (active)"},
      {"compound": "Cc1ccc(S(=O)(=O)NCc2ccc(C(=O)NCCN(Cc3ccccc3)C(C)C)cc2)cc1", "Potency": "14.6 µM (active)"},
      {"compound": "CO[C@@H]1[C@@H](O[C@H]2O[C@@H](C)[C@H](O[C@@H]3C[C@](C)(O)[C@H](O)[C@@H](C)O3)[C@@H](N(C)C)[C@@H]2O)[C@@H](CC=O)C[C@@H](C)[C@@H](O[C@H]2CC[C@H](N(C)C)[C@H](C)O2)/C=C/C=C/C[C@@H](C)OC(=O)C[C@H]1O", "Potency": "10.3 µM (active)"},
      {"compound": "COC(=O)C1=CO[C@@H](O[C@@H]2O[C@H](CO)[C@@H](O)[C@H](O)[C@H]2O)[C@H]2[C@@H]1C=C[C@]21C=C([C@H](C)OC(=O)/C=C/c2ccc(O[C@@H]3O[C@H](CO)[C@@H](O)[C@H](O)[C@H]3O)cc2)C(=O)O1", "viability, % of control": "77.2% [at 17.3 µM]"},
      {"compound": "COc1nc2ccc(Br)cc2cc1[C@@H](c1ccccc1)[C@@](O)(CCN(C)C)c1cccc2ccccc12", "Potency": "9.2 µM (active)"},
      {"compound": "Cc1cc2occ(CN(C)CCN(C)Cc3cn(-c4cccc(C(F)(F)F)c4)c4ccccc34)c(=O)c2cc1C", "Potency": "4.61 µM (active)"},
      {"compound": "COC(=O)C[C@H]1C(C)(C)[C@H](OC(C)=O)C2CC3=C4CC(=O)O[C@@H](c5ccoc5)[C@]4(C)CCC3[C@@]1(C)C2=O", "note": "(stereo not given in full)", "Potency": "3.55 µM (active)"},
      {"compound": "COc1c(-c2ccc3cc(NS(C)(=O)=O)ccc3c2)cc(-n2ccc(=O)[nH]c2=O)cc1C(C)(C)C", "Potency": "16.4 µM (active)"},
      {"compound": "CC(C)=CCC/C(C)=C/CC/C(C)=C/CC[C@]1(C)CCc2cc(O)cc(C)c2O1", "viability, % of control": "59.2% [at 17.3 µM]"},
      {"compound": "COc1c2cc(c(O)c1OC)CCCCC(O)CCc1ccc(O)c-2c1", "note": "(stereo not given)", "Potency": "14.3 µM (active)"},
      {"compound": "CC(=O)[C@@H]1CC[C@]2(C(=O)O)CC[C@]3(C)C(CCC4[C@@]5(C)CC[C@H](O)C(C)(C)C5CC[C@]43C)C12", "note": "(stereo not given in full)", "Potency": "7.09 µM (active)"},
      {"compound": "CC(=O)OC1C(O)CC2(C)C(CCC(C)C23Cc2c(O)cc(CO)c(C=O)c2O3)C1(C)C", "note": "(stereo not given)", "Potency": "11.2 µM (active)"},
      {"compound": "Oc1ccc(-c2cnc3ccc(NCc4ccco4)nn23)cc1", "Potency": "0.092 µM (active)"},
      {"compound": "COC1C=C(C)C(O)(CO)C2(C)CCCC(C)(C)C12", "note": "(stereo not given)", "viability, % of control": "81.2%"},
      {"compound": "N#Cc1ccc(COc2ccc(-c3cccc4nc(NC(=O)C5CC5)nn34)cc2)cn1", "Potency": "0.651 µM (active)"},
      {"compound": "CC(=O)NC(CCC(=O)O)C(=O)NCCc1ccc(O)cc1", "note": "(stereo not given)", "viability, % of control": "85%"},
      {"compound": "CC1C(=O)CC2C3C(O)CC(C(=O)O)C12CC3(C)C", "note": "(stereo not given)", "Potency": "20.6 µM (active)"},
      {"compound": "COc1cc(N2CCN(C)CC2)ccc1Nc1ncc2c(n1)N(C)c1ccccc1C(=O)N2", "Potency": "13.2 µM (active)"},
      {"compound": "CC(C)=C/C=C\\[C@H](C)[C@H]1CC[C@]2(C)C[C@@H]3C(C)=CC(=O)C3/C(CO)=C\\C[C@@H]12", "note": "(stereo not given in full)", "Potency": "14.3 µM (active)"},
      {"compound": "Cn1c(=O)c2nc(/C=C/c3cccc(Cl)c3)n(C)c2n(C)c1=O", "viability, % of control": "80.4% [at 91.9 µM]"},
      {"compound": "CCC[C@@H]1C[C@@H](C(=O)N[C@@H]([C@H]2O[C@H](SC)[C@H](O)[C@@H](O)[C@@H]2O)[C@@H](C)O)N(C)C1", "viability, % of control": "108%"},
      {"compound": "COC(=O)CC(O)C1OC(c2ccccc2)C(O)C1O", "note": "(stereo not given)", "viability, % of control": "55.5%"}
    ]}
  ]
}
